For 33 molecules, normalised cell viability results are on record in the supplement of paper PMC6609913.

The test relates to V-C8 + BRCA2 (BRCA2-proficient hamster cells). Kind of test: normalised cell viability (fraction of plate median); higher = more viable cells (less toxic). To be noted: 5 µM. Summed up: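 Library drugs, held as 10 mM stocks in DMSO, were diluted to 5 μM in 100 μl medium and added to 96-well plates of V-C8 hamster cells, either lacking BRCA2 or with BRCA2 restored, 24 h after seeding. Plates ran for 3 days (screen 1) or 6 days (screen 2), alongside solvent-only wells. Viability came from a resazurin readout, median-plate normalised, as the mean of triplicate wells.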

Structures are written as SMILES. Where a name gives a salt, the structure may show the parent alone. ± gives the standard deviation of the averaged measurements. The full ranking holds about 1,300 compounds; the median of “normalised cell viability” is about 1, and the lowest 2% start at about 0.15. Shown is part of a subset that was picked to be rich in the lowest values.

As for `CS(=O)(=O)c1ccc(C2=C(c3ccccc3)C(=O)OC2)cc1` [Rofecoxib], the normalised cell viability by setting is: (treatment time: 3 days) 1 ± 0.039; (treatment time: 6 days) 1.02 ± 0.06.

As for `NC(N)=Nc1nc(CSCC/C(N)=N/S(N)(=O)=O)cs1` [Famotidine], the normalised cell viability (treatment time: 3 days) came out at 1.16 ± 0.079 and the normalised cell viability (treatment time: 6 days) was found to be 1.1 ± 0.096.

For `C1CCC(C(CC2CCCCN2)C2CCCCC2)CC1` (stereo unspecified) [Perhexiline maleate], the normalised cell viability is, setting by setting: (treatment time: 3 days) 0.135 ± 0.0029; (treatment time: 6 days) 0.125 ± 0.015.

With `CCCCCCCCCCCCCCCC[N+](C)(C)CCN(Cc1ccc(OC)cc1)c1ncccn1` [Thonzonium bromide], the normalised cell viability (treatment time: 3 days) was 0.787 ± 0.094 and the normalised cell viability (treatment time: 6 days) is 0.74 ± 0.19.

With `CC(=O)NC[C@H]1CN(c2ccc(N3CCOCC3)c(F)c2)C(=O)O1` [Linezolid], the normalised cell viability by setting is: (treatment time: 3 days) 1.06 ± 0.11; (treatment time: 6 days) 1.04 ± 0.04.

In the case of `CCN(CC)CCOC(=O)C1(c2ccc([N+](=O)[O-])cc2)CCCC1` [Nitrocaramiphen hydrochloride], the normalised cell viability runs as follows: (treatment time: 3 days) 1.06 ± 0.024; (treatment time: 6 days) 1.038 ± 0.0056.

Turning to `C[n+]1ccccc1/C=N/O` [Pralidoxime chloride], the normalised cell viability reads like this: (treatment time: 3 days) 0.99 ± 0.036; (treatment time: 6 days) 0.9475 ± 0.0081.

As to `CCC(=O)OCC(=O)[C@@]1(OC(=O)CC)[C@@H](C)C[C@H]2[C@@H]3CCC4=CC(=O)C=C[C@]4(C)[C@@]3(Cl)[C@@H](O)C[C@@]21C` [Beclomethasone dipropionate], the normalised cell viability (treatment time: 3 days) was found to be 1 ± 0.081 and the normalised cell viability (treatment time: 6 days) is 0.987 ± 0.048.

For `CN(Cc1cc(Br)cc(Br)c1N)C1CCCCC1` [Bromhexine hydrochloride], the normalised cell viability is 0.949 ± 0.042 (treatment time: 3 days) and 1.02 ± 0.072 (treatment time: 6 days).

In the case of `N=C(N)N/N=C/c1c(Cl)cccc1Cl` [Guanabenz acetate], the normalised cell viability (treatment time: 3 days) stood at 1.1 ± 0.022 and the normalised cell viability (treatment time: 6 days) came out at 1.01 ± 0.082.

Regarding `CC[C@H](C)C(=O)O[C@H]1C[C@H](O)C=C2C=C[C@H](C)[C@H](CC[C@@H](O)C[C@@H](O)CC(=O)O)[C@H]21` [Pravastatin], the normalised cell viability by setting is: (treatment time: 3 days) 0.969 ± 0.14; (treatment time: 6 days) 1.02 ± 0.089.

On to `Nc1ccc(S(=O)(=O)Nc2ccnn2-c2ccccc2)cc1` [Sulfaphenazole], for which the normalised cell viability by setting is: (treatment time: 3 days) 1.07 ± 0.02; (treatment time: 6 days) 1.01 ± 0.041.

Take `OC[C@H]1O[C@@H](Oc2ccc(O)cc2)[C@H](O)[C@@H](O)[C@@H]1O` [Arbutin]: the normalised cell viability (treatment time: 3 days) was determined as 1.02 ± 0.05 and the normalised cell viability (treatment time: 6 days) is 0.979 ± 0.024.

On to `CC[C@H](C)C(=O)O[C@H]1C[C@@H](C)C=C2C=C[C@H](C)[C@H](CC[C@@H]3C[C@@H](O)CC(=O)O3)[C@H]21` [Lovastatin], for which the normalised cell viability is, setting by setting: (treatment time: 3 days) 0.19 ± 0.015; (treatment time: 6 days) 0.153 ± 0.019.

Take `NCC[C@H](O)C(=O)N[C@@H]1C[C@H](N)[C@@H](O[C@H]2O[C@H](CN)[C@@H](O)[C@H](O)[C@H]2O)[C@H](O)[C@H]1O[C@H]1O[C@H](CO)[C@@H](O)[C@H](N)[C@H]1O` [Amikacin hydrate]: the normalised cell viability by setting is: (treatment time: 3 days) 0.584 ± 0.023; (treatment time: 6 days) 0.699 ± 0.089.

With `CC(C(=O)O)c1ccc2c(c1)[nH]c1ccc(Cl)cc12` (stereo unspecified) [Carprofen], the normalised cell viability (treatment time: 3 days) is 1.04 ± 0.11 and the normalised cell viability (treatment time: 6 days) is 1.04 ± 0.13.

With `CNC[C@H](O)[C@@H](O)[C@H](O)[C@H](O)CO` [Meglumine], the normalised cell viability by setting is: (treatment time: 3 days) 0.938 ± 0.094; (treatment time: 6 days) 0.983 ± 0.037.

Regarding `CC[N+](C)(C)Cc1ccccc1Br` [Bretylium tosylate], the normalised cell viability runs as follows: (treatment time: 3 days) 0.9932 ± 0.0068; (treatment time: 6 days) 0.977 ± 0.013.

For `Cc1cc2cc3c(C)cc(=O)oc3c(C)c2o1` [Trioxsalen], the normalised cell viability by setting is: (treatment time: 3 days) 0.991 ± 0.036; (treatment time: 6 days) 0.818 ± 0.12.

Regarding `Nc1ccc(C(=O)NCC(=O)O)cc1` [Aminohippuric acid], the normalised cell viability came out at 1.04 ± 0.027 (treatment time: 3 days) and 1.11 ± 0.076 (treatment time: 6 days).

With `CCCCC(C)(O)C/C=C/[C@H]1[C@H](O)CC(=O)[C@@H]1CCCCCCC(=O)OC` (mixture of isomers) [Misoprostol], the normalised cell viability reads like this: (treatment time: 3 days) 0.976 ± 0.09; (treatment time: 6 days) 1.03 ± 0.024.

For the molecule `O=C1NCC2(CCN(CCc3ccccc3)CC2)O1` [Fenspiride hydrochloride], the normalised cell viability by setting is: (treatment time: 3 days) 1.03 ± 0.051; (treatment time: 6 days) 1.06 ± 0.068.

As to `Cc1cc(-c2ccccc2)nnc1NCCN1CCOCC1` [Minaprine dihydrochloride], the normalised cell viability reads like this: (treatment time: 3 days) 1.1 ± 0.02; (treatment time: 6 days) 1.03 ± 0.048.

Turning to `C[C@H]1c2cccc(O)c2C(=O)C2=C(O)[C@]3(O)C(=O)C(C(N)=O)=C(O)[C@@H](N(C)C)[C@@H]3[C@@H](O)[C@@H]21` [Doxycycline hydrochloride], the normalised cell viability is 0.947 ± 0.025 (treatment time: 3 days) and 0.982 ± 0.033 (treatment time: 6 days).

As for `O=C(CCCN1CC=C(n2c(=O)[nH]c3ccccc32)CC1)c1ccc(F)cc1` [Droperidol], the normalised cell viability (treatment time: 3 days) is 1.05 ± 0.013 and the normalised cell viability (treatment time: 6 days) is 1.07 ± 0.015.

Turning to `CC(=O)[C@@]12O[C@](C)(c3ccccc3)O[C@@H]1C[C@H]1[C@@H]3CCC4=CC(=O)CC[C@]4(C)[C@H]3CC[C@@]12C` [Algestone acetophenide], the normalised cell viability by setting is: (treatment time: 3 days) 0.968 ± 0.025; (treatment time: 6 days) 1.07 ± 0.1.

In the case of `Cc1ccc(O)c([C@H](CCN(C(C)C)C(C)C)c2ccccc2)c1` [Tolterodine tartrate], the normalised cell viability reads like this: (treatment time: 3 days) 1.05 ± 0.062; (treatment time: 6 days) 0.965 ± 0.053.

As for `CN[C@@H]1[C@H](O[C@H]2[C@H](O[C@H]3[C@H](O)[C@@H](O)[C@H](NC(=N)N)[C@@H](O)[C@@H]3NC(=N)N)O[C@@H](C)[C@]2(O)CO)O[C@@H](CO)[C@H](O)[C@H]1O` [Dihydrostreptomycin sulfate], the normalised cell viability is, setting by setting: (treatment time: 3 days) 0.911 ± 0.07; (treatment time: 6 days) 0.983 ± 0.042.

Consider `COc1cccc2c1C(=O)c1c(O)c3c(c(O)c1C2=O)C[C@@](O)(C(=O)CO)C[C@@H]3O[C@H]1C[C@H](N)[C@@H](O)[C@H](C)O1` [Epirubicin hydrochloride], for which the normalised cell viability was 0.136 ± 0.0036 (treatment time: 3 days) and 0.153 ± 0.024 (treatment time: 6 days).

`Clc1cnccn1` [2-Chloropyrazine]: the normalised cell viability by setting is: (treatment time: 3 days) 1.02 ± 0.036; (treatment time: 6 days) 1.02 ± 0.071.

As to `CC(C)(C(=O)O)c1ccc(C(O)CCCN2CCC(C(O)(c3ccccc3)c3ccccc3)CC2)cc1` (stereo not drawn) [Fexofenadine HCl], the normalised cell viability (treatment time: 3 days) is 1.02 ± 0.051 and the normalised cell viability (treatment time: 6 days) was 1.04 ± 0.026.

In the case of `NCCNCCNCCNCCN` [Tetraethylenepentamine pentahydrochloride], the normalised cell viability by setting is: (treatment time: 3 days) 0.972 ± 0.03; (treatment time: 6 days) 1.01 ± 0.024.

Turning to `CCN(CC)C(=O)C1(c2ccccc2)CC1CN` (stereo unspecified) [Milnacipran hydrochloride], the normalised cell viability runs as follows: (treatment time: 3 days) 0.956 ± 0.095; (treatment time: 6 days) 0.937 ± 0.048.
